Screening data deposited in PubChem by Broad Institute.
Tgondii IFNg = inhibitors of Toxoplasma gondii growth with IFN-gamma | Toxoplasma gondii growth in IFN-gamma-treated host cells; hits give low values | activity change, negative = inhibition, % (no concentration beside the values) | actives 3.8% (n = 69,000) | AID 1259416; in the data active = activity change below about -70%, passing the limit was not always enough;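 also: host cells are HeLa cells infected with Toxoplasma gondii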
Large screens that a line does not name were inactive. Many of the other results were omitted from the sample, so hits are more common in it than they were.

Cn1ncc(-c2nc(-c3ccc(Cl)cc3)cs2)c1N	Tgondii IFNg -83.2
CCC/C=C/c1cccc(-n2cnnc2)c1	none
CCOCC(=O)NC(Cc1ccccc1)C(=O)N1Cc2ccccc2OCC1CN(C)C (stereo not drawn)	none
CCOc1cccc(C2c3[nH]c4ccccc4c3CCN2C(=O)c2ccc(Br)cc2)c1 (stereo not drawn)	Tgondii IFNg -98
COc1cc(-c2nc(Nc3ccc(C)cc3)c3ccccc3n2)cc(OC)c1OC	Tgondii IFNg -93
Cc1ccc(Cl)cc1N1CCN(CC(=O)Nc2cnccn2)CC1	none
C[C@]12CC[C@@H]3c4ccc(O)cc4C(=O)C[C@H]3[C@@H]1CC[C@@H]2O	none
CCc1csc(CNC(=O)c2ccc(=O)[nH]c2)n1	none
CN(C)CCCNC(=O)c1cc(-c2cnc(-c3ccccc3)nc2)cn1C	none
Cc1c(C)n(Cc2ccccc2)c2nc[nH]c(=O)c12	none
CCOc1cc(C(F)(F)F)c(C(=O)N(CC)c2ccc(Cl)cc2)cn1	none
COCCc1nnc(NS(=O)(=O)c2ccc3c(c2)n(C)c(=O)n3C)s1	none
Cc1ccc(NC(=O)c2nnn(Cc3nc(-c4ccc(Cl)cc4)oc3C)c2C)c(C)c1	none
Cc1cc2nnc(-c3ccc(C(F)(F)F)cc3)n2[nH]1	none
CCOC(=O)CCCCC(=O)c1[nH]c(=O)[nH]c1CSc1nc2ccccc2s1	none
Cc1ccc2c(c1)c1c3n2CCN=C3CCC1	none
COc1cccc(-c2nc(Cn3cnc4onc(C)c4c3=O)c(C)o2)c1OC	none
O=C(Cn1ncc2c(N3CCN(c4ccccc4)CC3)ncnc21)Nc1cccc(Cl)c1	none
N#CCCNC(=O)c1cc2c(c3ccccc3n2CC2CC2)n1-c1ncccn1	none
c1ccc(-c2[nH]cnc2-c2cccc(-n3cccn3)c2)cc1	Tgondii IFNg -95
CCOc1ccccc1CN1C(=O)C2CC(=O)OC23C(CC(C)=O)N(Cc2ccccc2)C(=O)C13 (stereo not drawn)	none
Cc1cc(C)n(-c2nnc(-c3ccccc3)c(-c3ccccc3)c2-c2ccccc2)n1	none
O=C(NCc1cccnc1)c1ccccc1NS(=O)(=O)c1cccs1	none
CN1CC[C@@]2(CN(C(=O)C3CCOCC3)C[C@H]2c2ccccc2)C1=O	none
Cc1cc(C)n(Cc2c(-c3cc(=O)n4[nH]c(-c5cccs5)c(C)c4n3)noc2C)n1	none
Cc1cc(OCC(=O)Nc2ccc(C(=O)OCC(C)C)cc2)cc(C)c1Cl	none
C[C@@H]1CN([C@H](C)CO)S(=O)(=O)c2ccc(C#CC(C)(C)O)cc2O[C@@H]1CN(C)Cc1ccc(F)cc1	none
CC(=O)c1sc(Nc2nc(NC(C)C)nc(NC(C)C)n2)nc1C	none
CC1=N[C@]2(CC[C@H]3CN(Cc4cnn(C)c4)C[C@H]32)C(=O)N1CC(C)C	none
CCc1ccc(NC(=O)CN2C(=O)CCc3cc(S(=O)(=O)N4CCC(C)CC4)ccc32)cc1	Tgondii IFNg -77
COc1ccc(C2CC(=O)c3cnn(-c4nc5ccccc5s4)c3C2)cc1 (stereo not drawn)	none
c1ccc(CCNc2nnns2)cc1	Tgondii IFNg -97
Cc1noc2ncnc(SCC(=O)c3ccc(Cl)cc3)c12	none
O=C1CCC2(CCCO2)CCN1Cc1noc(C2CCCC2)n1 (stereo not drawn)	none
Cc1cc(N2CC(c3ccccn3)C2)nc(-c2ccccc2O)n1	none
CC(C)n1c(C(=O)N2CCCC2)nc2c1CCN(C)C2	none
Cc1nc(-c2ccc(Cl)cc2)sc1CCNC(=O)c1cccc(C(F)(F)F)c1	none
Cc1cc2ccccc2n1CCC(=O)N1CCCCC1CCO (stereo not drawn)	none
COc1ccc2c3c(n(C)c2c1)[C@@H](CO)N(C(C)=O)CC31CCN(Cc2ccccc2OC)CC1	none
O=C(C1CCCN1)N1CC=C(c2ccc(F)cc2)CC1 (stereo not drawn)	none
COCC(=O)NC1CCc2c(ccc(=O)n2Cc2csc(C)n2)C1 (stereo not drawn)	none
Cc1cccc(Nc2nc(C(=O)NCc3ccccc3Cl)nc3ccccc23)c1	none
CCc1cccc(NC(=O)CN2C(=O)CCc3cc(S(=O)(=O)N4CCC(C)CC4)ccc32)c1	Tgondii IFNg -127.5
Cc1ncc(CC(=O)NC(C)c2ccc3c(c2)CCCC3)c(=O)[nH]1 (stereo not drawn)	none
Cc1oc(-c2ccccc2)nc1Cn1nnc(C(=O)Nc2cccc(Cl)c2)c1C	none
CCOC(=O)c1cc(C(=O)OC)c(C)nc1N1CCCN(Cc2ccc(F)cc2)CC1	Tgondii IFNg -77
CSc1ccc(NC(=O)N2CCC(c3nc(C(=O)N4CCCCC4)c(C)o3)CC2)cc1	none
CC1CCN(S(=O)(=O)c2ccc3c(c2)CCC(=O)N3CC(=O)Nc2cccc(F)c2)CC1	none
Cc1ccc(-c2nc(Cn3nnc(C(=O)NCc4ccc(F)cc4)c3C)c(C)o2)cc1	none
Cn1cnc([N+](=O)[O-])c1Sc1ncnc2nc[nH]c12	Tgondii IFNg -85.7
COc1ccc(CNC(=O)c2c(O)c3cccnc3[nH]c2=O)cc1	none
COCCN1CCC2O[C@@H](C(=O)NCc3cnc(C)cn3)CC21 (stereo partly drawn)	none
CC(CNC(=O)c1cc(=O)c2ccccc2[nH]1)Oc1cccnc1 (stereo not drawn)	none
C[C@@H]1CN([C@H](C)CO)C(=O)c2cc(N(C)C)ccc2O[C@H]1CN(C)Cc1ccc(Oc2ccccc2)cc1	none
Cn1c(-c2ccc(Cl)cc2)cnc1SCc1c(Cl)cccc1Cl	none
COc1ccc(C[C@H]2CN(C(=O)c3ccn(C)n3)CC[C@H]2OC)cc1	none
Nc1nc(Cl)nc2c1ncn2[C@@H]1O[C@H](CO)[C@@H](O)[C@H]1O	none
COc1ccc2c3c([nH]c2c1)[C@H](CO)N(C(=O)Nc1cccc(F)c1)CC31CCN(S(=O)(=O)c2cccc(C)c2)CC1	none
COc1ccc(CC(=O)N2CCC3(CC2)Nc2cc(OC)ccc2-n2cccc23)cc1	none
COCCCC1CCCCN1C(=O)CC(=O)Nc1cc(C)cc(C)c1 (stereo not drawn)	none
Cc1ccc(NC(=O)c2ccccc2N(Cc2ccccc2)S(C)(=O)=O)cc1C	none
CCN1c2cc(C)ccc2-n2cccc2C12CCN(S(=O)(=O)c1cc(Cl)ccc1OC)CC2	Tgondii IFNg -106
C=CCN1Cc2ccccc2C2(CCN(Cc3cnn(C)c3)CC2)C1	none
COc1ccc(CC(=O)N2CCC3(CC2)Nc2cc(F)ccc2-n2cccc23)cc1OC	none
OC(CCN1CCCC1)(c1ccccc1)C1CCCCC1 (stereo not drawn)	none
O=c1[nH]nc(CCn2ccnc2-c2ccc(-c3ccccc3Cl)o2)[nH]1	none
Cc1cccc(C)c1NC(=O)c1ccccc1NC(=O)C1CCOCC1	none
FC(F)(F)c1ccc(-c2nnc(-c3ccc4nccnc4c3)o2)cc1	none
Cc1oc(C2CCN(S(=O)(=O)c3ccc(F)cc3)CC2)nc1C(=O)N1CCCC1	none
Cc1sc2ncnc(NCc3ccco3)c2c1C	none
O=S(=O)(O)c1cc(I)c(O)c2ncccc12	none
COc1c[nH]c(C(=O)N2CCCC(CCc3ccc(F)c(F)c3)C2)cc1=O (stereo not drawn)	none
CCc1ncc(C(=O)N(C)Cc2ccccc2C(F)(F)F)cn1	none
Cc1ccc(Oc2ccc(CNC(=O)c3c(-c4ccncc4)noc3C)cc2)cc1	Tgondii IFNg -84.1
CC(C)c1nnsc1CNC(=O)c1cc(-c2cccs2)nn1C	none
CCO[C@H]1CN(S(=O)(=O)c2cccnc2)[C@H]2CCCO[C@@H]12	none
O=C(Nc1ccccc1)c1c(O)c2ccccc2[nH]c1=O	none
CC(C)N(Cc1ncc[nH]1)CC1CCC(=O)N1 (stereo not drawn)	none
CCOC(=O)c1c(CSC2CCCCC2)oc2ccc(O)cc12	Tgondii IFNg -104
CC(=O)Nc1nc(C)c(-c2ccc(Cl)c(S(=O)(=O)NCCO)c2)s1	Tgondii IFNg -81
COc1ccc(-c2nc(CN3C(=O)C(O)(c4ccc(C)cc4)c4ccccc43)c(C)o2)cc1 (stereo not drawn)	Tgondii IFNg -124
CCCN(CCC)S(=O)(=O)c1ccc(C(=O)Nc2ccc3c(c2)COCO3)cc1	none
COc1cc(C(F)(F)F)cc(C(F)(F)F)c1C(=O)Oc1ccc(Cl)cc1	Tgondii IFNg -96
